The target in assay [1] is ATP-dependent 6-phosphofructokinase (Trypanosoma brucei brucei) (UniProt O15648). Briefly: qHTS Assay to Find Inhibitors of T. brucei phosphofructokinase: hit validation (AID 492961).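 Note: luminescence reports ADP formed as PFK phosphorylates fructose-6-phosphate with ATP; % is set by controls: 0 for no effect and ±100 for the full control effect.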 The gist of the method:
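Inhibition of parasite PFK is measured as reduced ADP formation, quantified via luciferase after ATP depletion. Assay used 0.1 mM ATP, 0.5 mM F6P, 1.25 nM enzyme, 45 min incubation.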
(In general: Quantitative high-throughput screening tests each substance at several concentrations.)

Assay [2] is described as follows: qHTS profiling for inhibitors of Plasmodium falciparum proliferation (AID 504749).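 For activity, negative = inhibition: 0% = DMSO vehicle and full inhibition = artemisinin control.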 For all read-outs here: nearly all actives have a fitted effect of over 60% in size. Note: potency is the fitted concentration of half-maximal effect. The conditions noted are these: P. falciparum in erythrocytes, SYBR Green DNA, 72 h; for activity, negative = inhibition: at 28.7 µM (top of the series). The gist of the method: (§1)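 Each compound contacts P. falciparum-infected red blood cells for 72 h at 37 C; lysis buffer (Tris, EDTA, saponin, Triton X, SYBR Green I) is added and fluorescence measured next morning; values normalized to controls.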

The subject of the next assay is 3D7. The description is as above. Particulars: P. falciparum in erythrocytes, SYBR Green DNA, 72 h; series mostly up to 28.7 µM. The method, boiled down:
as §1

Another assay concerns ATS189. The assay is described as above. The conditions noted are these: P. falciparum in erythrocytes, SYBR Green DNA, 72 h; series mostly up to 28.7 µM. The method, boiled down: as §1
The next assay has as its system CP185. The assay is described as above. The conditions noted are these: P. falciparum in erythrocytes, SYBR Green DNA, 72 h; series mostly up to 28.7 µM. The method, boiled down:
as §1

The subject of another assay is CP191. The assay is described as above. Particulars: P. falciparum in erythrocytes, SYBR Green DNA, 72 h; series mostly up to 28.7 µM. The method, boiled down:
as §1

The next assay relates to CP192. Described as above. Particulars: P. falciparum in erythrocytes, SYBR Green DNA, 72 h; series mostly up to 28.7 µM. The gist of the method:
as §1

For another assay, the system named is CP194. The assay is described as above. The conditions noted are these: P. falciparum in erythrocytes, SYBR Green DNA, 72 h; series mostly up to 28.7 µM. The gist of the method:
as §1

The subject of a further assay is CP211. The description is as above. Particulars: P. falciparum in erythrocytes, SYBR Green DNA, 72 h; series mostly up to 28.7 µM. The gist of the method: as §1
In a further assay the test system is CP217. Described as above. Particulars: P. falciparum in erythrocytes, SYBR Green DNA, 72 h; series mostly up to 28.7 µM. The gist of the method: as §1
Another assay deals with CP238. Described as above. The conditions noted are these: P. falciparum in erythrocytes, SYBR Green DNA, 72 h; series mostly up to 28.7 µM. The gist of the method: as §1
In another assay the test system is CP252. The description is as above. The conditions noted are these: P. falciparum in erythrocytes, SYBR Green DNA, 72 h; series mostly up to 28.7 µM. The method, boiled down:
as §1

A further assay relates to CP262. Described as above. Particulars: P. falciparum in erythrocytes, SYBR Green DNA, 72 h; series mostly up to 28.7 µM. The method, boiled down: as §1
The next assay has as its system CP265. The assay is described as above. The conditions noted are these: P. falciparum in erythrocytes, SYBR Green DNA, 72 h; series mostly up to 28.7 µM. The gist of the method:
as §1

The subject of the next assay is CP269. The description is as above. The conditions noted are these: P. falciparum in erythrocytes, SYBR Green DNA, 72 h; series mostly up to 28.7 µM. The method, boiled down: as §1
The subject of the next assay is CP286. The assay is described as above. Particulars: P. falciparum in erythrocytes, SYBR Green DNA, 72 h; series mostly up to 28.7 µM. The gist of the method:
as §1

Another assay concerns CP329. The assay is described as above. The conditions noted are these: P. falciparum in erythrocytes, SYBR Green DNA, 72 h; series mostly up to 28.7 µM. The gist of the method:
as §1

The subject of a further assay is Dd2. The assay is described as above. The conditions noted are these: P. falciparum in erythrocytes, SYBR Green DNA, 72 h; series mostly up to 28.7 µM. The gist of the method:
as §1

Another assay relates to ECU. The description is as above. The conditions noted are these: P. falciparum in erythrocytes, SYBR Green DNA, 72 h; series mostly up to 28.7 µM. The method, boiled down:
as §1

A further assay relates to FAB9. The assay is described as above. The conditions noted are these: P. falciparum in erythrocytes, SYBR Green DNA, 72 h; series mostly up to 28.7 µM. The method, boiled down:
as §1

Records with an inconclusive call do not appear. A number with no mark means an inactive call. The source made the active and inactive calls. Calls come from the whole dose curve; as a rule, active = well fitted curve in the direction sought with a large enough effect; inconclusive = small, poorly fitted or top-dose-only effect, or another doubt; inactive = no such curve, though single readings can be large; an effect the other way counts as inactive or inconclusive.

Chain of ATP-dependent 6-phosphofructokinase (Trypanosoma brucei brucei) (O15648 whole entry, looked up): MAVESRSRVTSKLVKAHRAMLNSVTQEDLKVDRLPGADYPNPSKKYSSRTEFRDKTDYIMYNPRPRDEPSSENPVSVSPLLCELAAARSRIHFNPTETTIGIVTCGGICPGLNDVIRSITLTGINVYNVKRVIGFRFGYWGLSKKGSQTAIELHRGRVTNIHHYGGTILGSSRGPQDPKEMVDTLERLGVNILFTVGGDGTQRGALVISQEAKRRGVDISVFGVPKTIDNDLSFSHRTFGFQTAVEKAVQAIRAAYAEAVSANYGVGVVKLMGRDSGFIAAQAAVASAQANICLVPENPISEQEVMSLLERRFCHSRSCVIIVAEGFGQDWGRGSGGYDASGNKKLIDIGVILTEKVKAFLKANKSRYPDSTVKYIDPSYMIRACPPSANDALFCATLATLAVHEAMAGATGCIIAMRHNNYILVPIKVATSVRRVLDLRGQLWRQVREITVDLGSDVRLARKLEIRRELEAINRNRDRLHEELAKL

On to `CCCCC/C(C=O)=C/c1ccccc1`, for which the Potency entry (in assay [1]; in the assay with 3D7; in the assay with ATS189; in the assay on CP185; in the assay with CP191; in the assay with CP192) was “inactive” in each case. The Potency result in the assay with CP194, in the assay on CP211, with CP217, in the assay on CP238, in the assay on CP252 and in the assay with CP262 was “inactive” in each case. Further, the Potency entry with CP265, with CP269, in the assay with CP286, in the assay on CP329, in the assay with Dd2 and with ECU was “inactive” throughout. Besides, the Potency entry with FAB9 is “inactive”. Moreover, the results for the activity, negative = inhibition in assay [2] (parasite line A) and in [2] (parasite line B) were -0.781% and -10.8%, respectively.
Turning to `C[n+]1c2cc(N)ccc2cc2ccc(N)cc21`, the Potency result in [1] was “inactive”. The Potency in assay [2] (parasite line A) is 398 nM (active); in assay [2] (parasite line B), 1000 nM (active); in the assay on 3D7, 398 nM (active); with ATS189, 1120 nM (active); in the assay with CP185 it was 631 nM (active); in the assay with CP191, 282 nM (active). For the same molecule, the Potency was 1200 nM (active) in the assay with CP192; 1200 nM (active) in the assay with CP194; 953 nM (active) in the assay on CP211; 891 nM (active) in the assay on CP217; 708 nM (active) in the assay on CP238; 794 nM (active) in the assay with CP252. Besides, the Potency was 1350 nM (active) in the assay with CP262; 1260 nM (active) with CP265; 953 nM (active) with CP269; 178 nM (active) in the assay on CP286; 1070 nM (active) with CP329; 355 nM (active) in the assay on Dd2. Also, the Potency is 1260 nM (active) in the assay on ECU and 199 nM (active) with FAB9.
On to `CCC(C(=O)O)C1OC(C(C)C(O)C(C)C(=O)C(CC)C2OC3(C=CC(O)C4(CCC(C)(C5CCC(O)(CC)C(C)O5)O4)O3)C(C)CC2C)C(C)CC1C` (stereo not drawn), for which the Potency result in assay [1] was “inactive”. Also, the Potency in assay [2] (parasite line A) was 141 nM (active); in assay [2] (parasite line B), 158 nM (active); in the assay on 3D7 it was 100 nM (active); in the assay on ATS189 it was 158 nM (active); with CP185, 224 nM (active); in the assay with CP191 it was 100 nM (active). In addition, the Potency is 169 nM (active) with CP192; 75.7 nM (active) in the assay on CP194; 67.5 nM (active) with CP211; 178 nM (active) with CP217; 199 nM (active) in the assay on CP238; 141 nM (active) in the assay on CP252. Besides, the Potency in the assay on CP262 is 536 nM (active); in the assay on CP265, 224 nM (active); with CP269, 95.3 nM (active); in the assay on CP286, 141 nM (active); in the assay on CP329, 95.3 nM (active); in the assay with Dd2, 100 nM (active). Moreover, the Potency in the assay with ECU was 178 nM (active); in the assay on FAB9, 282 nM (active).
As to `C[C@H]1OC(OC2C(O)[C@@H](O)C(OC3C(O)[C@@H](O)C(O)O[C@@H]3CO)O[C@@H]2CO)[C@H](O)C(O)C1N[C@H]1C=C(CO)[C@@H](O)[C@H](O)C1O` (stereo partly drawn), the Potency result (in [1]; in the assay on 3D7; with ATS189; with CP185; in the assay on CP191; in the assay with CP192) was “inactive” throughout. The Potency entry with CP194, in the assay with CP211, in the assay with CP217, with CP238, with CP252 and in the assay on CP262 was “inactive” throughout. The Potency result in the assay with CP265, with CP269, with CP286, in the assay with CP329, in the assay with Dd2 and in the assay on ECU was “inactive” throughout. Besides, in the assay on FAB9, the Potency entry was “inactive”. Moreover, the activity, negative = inhibition was -6.96% in assay [2] (parasite line A) and 11.4% in assay [2] (parasite line B).
`OCC1O[C@H](Oc2ccc(O)cc2)C(O)C(O)C1O` (stereo partly drawn): the Potency entry (in assay [1]; in the assay with 3D7; in the assay on ATS189; in the assay with CP185; with CP191; with CP192) was “inactive” each time. Further, the Potency entry in the assay with CP194, in the assay on CP211, in the assay on CP217, in the assay on CP238, with CP252 and in the assay on CP262 was “inactive” throughout. For the same molecule, the Potency entry in the assay with CP265, in the assay on CP269, in the assay with CP286, with CP329, in the assay with Dd2 and in the assay on FAB9 was “inactive” throughout. Also, the figures for the activity, negative = inhibition in assay [2] (parasite line A) and in assay [2] (parasite line B) were -4.75% and 1.5%, respectively.
Turning to `C[C@H]1[C@@H](OC(=O)CCC(=O)O)OC2OC3(C)CC[C@H]4[C@H](C)CC[C@@H]1[C@@]24OO3` (stereo partly drawn), the Potency result in [1] was “inactive”. In addition, the Potency in assay [2] (parasite line A) is 4 nM (active); in assay [2] (parasite line B), 3.5 nM (active); in the assay on 3D7 it was 5 nM (active); with ATS189 it was 2.8 nM (active); in the assay on CP185 it was 5 nM (active); in the assay on CP191, 4.5 nM (active). Besides, the Potency in the assay on CP192 is 9.5 nM (active); with CP194, 6 nM (active); in the assay on CP211 it was 4.8 nM (active); with CP217, 7.1 nM (active); in the assay with CP238, 4.5 nM (active); in the assay with CP252, 5 nM (active). Further, the Potency in the assay with CP262 is 5.4 nM (active); in the assay with CP265, 2.5 nM (active); with CP269, 4.8 nM (active); with CP286, 10 nM (active); in the assay with CP329, 7.6 nM (active); with Dd2 it was 4.5 nM (active). Besides, the values for the Potency in the assay on ECU and with FAB9 were 2.8 nM (active) and 4.5 nM (active), respectively.
Turning to `O=C1[C@@H]2C[C@@H]3C[C@H]1C[C@@](O)(C3)C2`, the Potency result (in assay [1]; in the assay on 3D7; in the assay with ATS189; in the assay on CP185; with CP191; with CP192) was “inactive” throughout. For the same molecule, the Potency entry with CP194, in the assay on CP211, in the assay on CP217, in the assay on CP238, in the assay with CP252 and with CP262 was “inactive” in each case. Also, the Potency result in the assay on CP265, with CP269, in the assay on CP286, with CP329, in the assay with Dd2 and in the assay on ECU was “inactive” throughout. For the same molecule, in the assay on FAB9, the Potency result was “inactive”. Also, the activity, negative = inhibition is -0.632% in [2] (parasite line A) and 11.7% in assay [2] (parasite line B).
On to `CNC(=O)C(N)CSC(C)C1=C(C)c2cc3[n-]c(cc4nc(cc5[n-]c(cc1n2)c(C)c5CCC(=O)O)C(CCC(=O)O)=C4C)c(C)c3C(C)SCC(N)C(=O)NC.[Fe+2]` (stereo not drawn), for which the Potency result (in assay [1]; in the assay with 3D7; with ATS189; in the assay with CP185; with CP191; in the assay on CP192) was “inactive” throughout. In addition, the Potency result in the assay with CP194, with CP211, with CP217, in the assay on CP238, with CP252 and with CP262 was “inactive” throughout. Further, the Potency result in the assay with CP265, in the assay with CP269, in the assay on CP286, in the assay on CP329, in the assay on Dd2 and with ECU was “inactive” each time. In addition, in the assay on FAB9, the Potency entry is “inactive”. In addition, the activity, negative = inhibition was 8.98% in assay [2] (parasite line A) and -1.36% in [2] (parasite line B).
Regarding `Cc1ccc(S(=O)(=O)NC(=O)NC(C)Cc2ccccc2)cc1` (stereo not drawn), the Potency entry (in [1]; in the assay on 3D7; in the assay on ATS189; in the assay with CP185; with CP191; with CP192) was “inactive” each time. Further, the Potency result with CP194, in the assay with CP211, in the assay on CP217, in the assay with CP238, in the assay with CP252 and in the assay on CP262 was “inactive” in each case. Besides, the Potency entry in the assay with CP265, in the assay with CP269, in the assay on CP286, in the assay on CP329, with Dd2 and in the assay on ECU was “inactive” each time. The Potency entry in the assay with FAB9 was “inactive”. Also, the values for the activity, negative = inhibition in assay [2] (parasite line A) and in [2] (parasite line B) were 7.07% and 4.66%, respectively.

The values above are taken from PubChem BioAssay (NCATS).
